Test results taken from the supplement of paper PMC13380429.
Values without a mark were called inactive.

System: Vero E6 infected with SARS-CoV-2
Experiment: inhibition of SARS-CoV-2 cytopathic effect; higher = more antiviral protection, active = above 15
Settings: 48 h

CN1[C@@H]2CC[C@H]1C[C@@H](OC(=O)N1Cc3ccccc3NC1=O)C2 was tested. Which “inhibition of SARS-CoV-2 cytopathic effect” value (from here on “inhibition”) (1 nM) did it give?
The value was -1.09%.

What about the “inhibition” value (8.33 nM) of the same compound?
The value was -0.87%.

And the “inhibition” value (100 nM)?
The value was 1.69%.

And the “inhibition” value (833.33 nM)?
Its value is 1.84%.

And the “inhibition” value (10000 nM)?
The value was -0.21%.

With CCC(CC)(CC(=O)Nc1cccc(/C=C/c2nc(C3CCC3)cs2)c1)C(=O)O [cinalukast] as the compound, how does the “inhibition” value (1 nM) read?
Its value is -1.61%.

And the “inhibition” value (8.33 nM)?
The value was 0.18%.

And the “inhibition” value (100 nM)?
Its value is 0.24%.

What about the “inhibition” value (833.33 nM) of the same compound?
Its value is 0.4%.

And the “inhibition” value (10000 nM)?
The value was 1.8%.

How did the “inhibition” value (1 nM) turn out when N#Cc1ccc(COC[C@H]2O[C@@H](n3c(NCc4ccc(Cl)c(Cl)c4)nc4c(N)ncnc43)[C@H](O)[C@@H]2O)cc1 was run?
Its value is 2.98%.

What about the “inhibition” value (8.33 nM) of the same compound?
Its value is -0.66%.

And the “inhibition” value (100 nM)?
The value was -1.89%.

What about the “inhibition” value (833.33 nM) of the same compound?
The value was -0.44%.

What about the “inhibition” value (10000 nM) of the same compound?
Its value is -3.34%.

Which “inhibition” value (1 nM) does the source give for CCN1CCN(c2cc(-c3ccc(F)cc3)c3c(n2)CCCCCC3)CC1 [blonanserin] here?
The value was 3.34%.

What about the “inhibition” value (8.33 nM) of the same compound?
Its value is 2.25%.

And the “inhibition” value (100 nM)?
Its value is -2.9%.

What about the “inhibition” value (833.33 nM) of the same compound?
Its value is -0.44%.

And the “inhibition” value (10000 nM)?
Its value is -3.59%.

Which “inhibition” value (1 nM) does the source give for Cc1sc(N)c(C(=O)c2cccc(C(F)(F)F)c2)c1C here?
Its value is 1.09%.

What about the “inhibition” value (8.33 nM) of the same compound?
The value was -1.79%.

What about the “inhibition” value (100 nM) of the same compound?
Its value is -3.31%.

And the “inhibition” value (833.33 nM)?
Its value is -3.27%.

What about the “inhibition” value (10000 nM) of the same compound?
Its value is -2.62%.

Which “inhibition” value (1 nM) does the source give for CC(C)C[C@H](NC(=O)[C@H](Cc1ccccc1)NC(=O)c1cnccn1)B(O)O [bortezomib] here?
The value was 1.7%.

What about the “inhibition” value (8.33 nM) of the same compound?
Its value is 11%.

And the “inhibition” value (100 nM)?
The value was 32.8% (active).

What about the “inhibition” value (833.33 nM) of the same compound?
The value was 27.1% (active).

And the “inhibition” value (10000 nM)?
The value was 12.7%.
